NIH3T3 tox = cytotoxic compounds in NIH 3T3 cells; NIH 3T3 viability, CellTiter-Glo ATP luminescence, 48-72 h; Potency, µM (top dose mostly 96.7 µM), hits mostly inhibitors; 4.3% of 94,000 active; active = well fitted curve in the direction sought with a large enough effect; inconclusive = small, poorly fitted or top-dose-only effect, or another doubt; inactive = no such curve, though single readings can be large; an effect the other way counts as inactive or inconclusive; note: nearly all actives have a fitted effect of over 55% in size
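Cells were seeded at 400 per well, treated with pin-transferred compound, and kept 48 or 72 hr at 37 °C before CellTiter-Glo addition and luminescence imaging of cellular ATP.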
HEK293 tox = cytotoxic compounds in HEK 293 cells. HEK 293 viability, ATP luminescence (CellTiter-Glo), 48-72 h. Potency, µM (titrated, usually from 115 µM), usual class: inhibitors. 6.6% of 94,000 active. AID 1345083; active = well fitted curve in the direction sought with a large enough effect; inconclusive = small, poorly fitted or top-dose-only effect, or another doubt; inactive = no such curve, though single readings can be large; an effect the other way counts as inactive or inconclusive; note: nearly all actives have a fitted effect of over 60% in size
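HEK 293 cells seeded at 250 cells/well were exposed to compound for 48 or 72 hr at 37 degree Celsius. Viability taken as ATP content by CellTiter-Glo luminescence.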
Luciferase inh = inhibitors of firefly (Photinus pyralis) luciferase; purified P. pyralis luciferase, luminescence, biochemical; Potency, µM (titrated, usually from 115 µM), hits mostly inhibitors; P08659; 2.5% of 76,000 active; active = well fitted curve in the direction sought with a large enough effect; inconclusive = small, poorly fitted or top-dose-only effect, or another doubt; inactive = no such curve, though single readings can be large; an effect the other way counts as inactive or inconclusive; note: nearly all actives have a fitted effect of over 65% in size
Target sequence (P08659 whole entry, looked up): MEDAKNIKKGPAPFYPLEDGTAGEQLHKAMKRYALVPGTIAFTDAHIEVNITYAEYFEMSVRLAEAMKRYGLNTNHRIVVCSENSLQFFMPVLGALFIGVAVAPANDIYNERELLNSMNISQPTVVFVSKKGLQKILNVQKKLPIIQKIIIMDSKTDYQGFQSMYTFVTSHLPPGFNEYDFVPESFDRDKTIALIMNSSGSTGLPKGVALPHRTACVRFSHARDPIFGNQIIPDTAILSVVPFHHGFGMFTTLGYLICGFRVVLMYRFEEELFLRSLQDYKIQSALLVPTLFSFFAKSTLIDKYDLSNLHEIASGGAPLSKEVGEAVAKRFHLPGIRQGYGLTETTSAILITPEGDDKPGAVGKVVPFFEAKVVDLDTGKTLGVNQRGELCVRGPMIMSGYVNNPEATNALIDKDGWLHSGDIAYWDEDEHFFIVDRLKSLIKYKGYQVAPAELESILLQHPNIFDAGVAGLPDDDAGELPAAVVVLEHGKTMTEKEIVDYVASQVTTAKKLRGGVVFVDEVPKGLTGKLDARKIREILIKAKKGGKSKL
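Cell-free enzyme assay, 10nM P. pyralis luciferase, luciferin and ATP each at 10uM. Inhibition profiled over a 6-point titration, read as luminescence.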
NPR1 antag = antagonists of human natriuretic peptide receptor Npr1; Potency, µM (doses to about 46.3 µM), hits mostly inhibitors; P16066; 1.6% of 76,000 active; HEK293 hNpr1 GloSensor cGMP, ANP-stimulated luminescence; note: nearly all actives have a fitted effect of over 60% in size
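Compound pre-incubated 30 min at room temperature on GloSensor-loaded HEK293 cells stably carrying hNpr1 and the pGS-40F cGMP biosensor. Stimulation uses hNppA at 0.1 nM final; luminescence is taken at baseline and 20 min post-agonist.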
NPR1 antag cnf = confirmation of human Npr1 natriuretic peptide receptor antagonists; HEK293 hNpr1 cGMP GloSensor luminescence, ANP-stimulated; 76% of 1,400 active; Potency, µM (titrated, usually from 57.6 µM), usual class: inhibitors; shares compounds with NPR1 antag; note: nearly all actives have a fitted effect of over 70% in size
NPR2 antag = selectivity test of Npr1 antagonists against human Npr2. HEK293 hNpr2 GloSensor cGMP luminescence, CNP-stimulated. 67% of 1,400 active. shares compounds with NPR1 antag. Potency, µM (series often up to 57.6 µM), actives largely listed as inhibitors; note: nearly all actives have a fitted effect of over 70% in size
FLuc inh counter = inhibits firefly luciferase, false Npr1 antagonist flag. shares compounds with NPR1 antag. purified FLuc enzyme, luminescence, Km substrate. Potency, µM (highest dose often 57.6 µM), usual class: inhibitors. 0.7% of 1,400 active. AID 1347047; active = well fitted curve in the direction sought with a large enough effect; inconclusive = small, poorly fitted or top-dose-only effect, or another doubt; inactive = no such curve, though single readings can be large; an effect the other way counts as inactive or inconclusive
GloSensor cGMP = control cell line activity, Npr1 antagonist counter-screen | HEK293 GloSensor cGMP, SNP-stimulated, luminescence | 69% of 1,400 active | Potency, µM (series often up to 57.6 µM), usual class: inhibitors | shares compounds with NPR1 antag | AID 1347051; note: nearly all actives have a fitted effect of over 70% in size
Hits are given with their value; . = inactive; ? = inconclusive; / = not tested or not shown. An excerpt weighted towards active compounds, which were near 11% of everything screened. Unless noted, calls come from the whole dose curve.

SMILES	NIH3T3 tox	HEK293 tox	Luciferase inh	NPR1 antag	NPR1 antag cnf	NPR2 antag	FLuc inh counter	GloSensor cGMP
COc1cc2c(cc1OCc1ccncc1)NC(=O)C21CCN(c2nc(C)cc(C)n2)CC1	?	?	.	.	/	/	/	/
CC(C)(C)c1ccc(-c2cn(C[C@H]3CC4CCN3C[C@@H]4C(=O)N3CCOCC3)nn2)cc1 (stereo partly drawn)	.	.	?	.	/	/	/	/
COc1ccccc1-c1cc([C@H]2CN3CC[C@H]2C[C@@H]3CNC(=O)c2cccs2)n(C)n1	.	?	.	.	/	/	/	/
COc1cc2c(cc1OC1CCCC1)NC(=O)C21CCN(c2cc(NC3CC3)ncn2)CC1	?	?	.	.	/	/	/	/
O=C(C1CCCCC1)N1[C@H]2CC[C@@H]1c1cnc(-c3ccc(F)cc3)nc1C2	.	.	.	6.31µM	9.68µM	10.9µM	.	9.68µM
COc1ccc(C2(C(=O)N3CCC4(CC3)c3nccn3-c3ccccc3CN4C)CC2)cc1	.	?	.	8.91µM	17.2µM	5.44µM	.	.
Cn1cccc1C(=O)N1[C@H]2CC[C@@H]1c1cnc(-c3ccc(F)cc3)nc1C2	?	15.8µM	.	10µM	12.2µM	15.3µM	.	13.7µM
CCOC(=O)CN1C(=O)[C@@H]2[C@H](c3ccccc31)[C@@H](C(=O)OCC)[C@@H](c1ccccc1)N2C(=O)C1CC1	.	?	/	/	/	/	/	/
C=C[C@H]1CN2CC[C@H]1C[C@@H]2CNC(=O)Nc1cc(OC)cc(OC)c1	?	.	.	.	/	/	/	/
Cn1nc(-c2cccs2)cc1[C@H]1CN2CC[C@H]1C[C@@H]2CNC(=O)NCc1ccccc1	.	.	.	.	/	/	/	/
Cc1nc(-c2cccs2)cc([C@H]2CN3CC[C@H]2C[C@@H]3CNS(=O)(=O)c2ccccc2)n1	20µM	28µM	.	.	/	/	/	/
CCC(CC)c1cc([C@H]2CN3CC[C@H]2C[C@@H]3CNS(=O)(=O)c2cccs2)nc(-c2ccncc2)n1	20µM	?	.	14.1µM	21.7µM	10.9µM	.	.
Cc1cccc(OCC(=O)N2[C@H]3CC[C@@H]2c2cnc(-c4ccc(F)cc4)nc2C3)c1	?	?	.	?	?	?	.	?
CN1Cc2ccccc2-n2ccnc2C12CCN(C(=O)c1ccc(C(F)(F)F)cc1)CC2	.	.	.	.	/	/	/	/
COCCn1c(C)cc(C(=O)N2[C@H]3CC[C@@H]2c2cnc(-c4ccc(F)cc4)nc2C3)c1C	?	25µM	.	11µM	12µM	15µM	.	14µM
O=C(C1CCC1)N1[C@H]2CC[C@@H]1c1cnc(-c3ccc(F)cc3)nc1C2	.	?	.	17.8µM	19.3µM	19.3µM	.	15.3µM
FC(F)(F)CN1C2CCC1CN(c1cncc(Br)c1)C2	.	.	/	/	/	/	/	/
Cc1cc(C(=O)N2[C@H]3CC[C@@H]2c2cnc(-c4ccc(F)cc4)nc2C3)n[nH]1	?	?	.	13µM	24µM	24µM	.	24µM
COc1cc2c(cc1Oc1ccccc1)NC(=O)C21CCN(c2cnccn2)CC1	?	?	.	.	?	?	.	?
